HePTP inh: inhibitors of human HePTP phosphatase. P35236. recombinant HePTP phosphatase activity, OD absorbance. inhibition, % at 20 µM. 0.64% of 110,000 active. AID 521; in the data active = inhibition above about 50%
ERa coact pot: enhances coactivator binding to human estrogen receptor alpha; P03372; TR-FRET ERalpha-LBD/SRC-Cy5 coactivator binding, 2 h; 100 = basal binding, no effect; coactivator binding (% of control), % at 25.6 µM; 1.3% of 86,000 active; in the data active = activity above about 200%;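 note: binding measured in presence of low estradiol as agonist stimulus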
Target sequence (P03372 whole entry, looked up, the tested form may be a part): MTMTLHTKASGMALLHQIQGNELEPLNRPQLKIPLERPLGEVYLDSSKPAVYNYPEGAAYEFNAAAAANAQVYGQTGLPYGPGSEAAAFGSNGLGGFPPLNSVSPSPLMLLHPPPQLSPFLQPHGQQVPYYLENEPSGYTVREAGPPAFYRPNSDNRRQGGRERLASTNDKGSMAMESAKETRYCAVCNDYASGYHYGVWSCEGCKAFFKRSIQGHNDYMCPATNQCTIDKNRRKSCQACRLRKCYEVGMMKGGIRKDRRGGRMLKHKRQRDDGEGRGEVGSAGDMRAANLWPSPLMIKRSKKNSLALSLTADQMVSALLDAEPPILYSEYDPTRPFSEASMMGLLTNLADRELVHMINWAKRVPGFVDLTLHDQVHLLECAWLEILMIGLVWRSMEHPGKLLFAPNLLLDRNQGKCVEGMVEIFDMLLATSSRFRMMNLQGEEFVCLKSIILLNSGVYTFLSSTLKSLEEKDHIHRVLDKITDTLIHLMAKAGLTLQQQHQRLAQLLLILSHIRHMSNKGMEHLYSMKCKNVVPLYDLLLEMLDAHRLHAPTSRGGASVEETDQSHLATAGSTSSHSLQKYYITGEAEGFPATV
ERa coact inh: ER-alpha (human) coactivator binding inhibition; 1.7% of 86,000 active; TR-FRET ER-alpha LBD / SRC-1 peptide, estradiol-bound; inhibition, % at 25.6 µM; P03372; in the data active = inhibition above about 50%
Candida biofilm: kills Candida albicans biofilms | C. albicans biofilm + clotrimazole, Alamar Blue | 0.14% of 85,000 active | inhibition, % at 6 µM;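 active = inhibition above 20%; inactive = inhibition below 20%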;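 note: preformed 24 hr biofilms exposed to compound for 48 hr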
ERb SRC1 inh: blocks coactivator binding to human estrogen receptor beta; TR-FRET ER-beta LBD / SRC1-Cy5 peptide binding; receptor agonist-loaded with 1 µM estradiol; inhibition, % at 25.6 µM; 1.3% of 86,000 active; AID 633; Q92731;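 active = compounds whose percent inhibition of the receptor-coactivator binding signal exceeds about 50% in the single-dose screen, limit read from the data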
Smad3 inh: inhibitors of human Smad3 transcription factor binding | P84022 | TR-FRET Smad3/Dy647-FoxH1 peptide binding, europium anti-His | inhibition, % at 25 µM | 0.29% of 88,000 active;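 active = compounds that reduce the energy-transfer binding signal between the protein and its labelled peptide by more than half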
Hits are given with their value; - = inactive; . = no result given; + = active, no number; ! = a repeat was not active; [ ] = remark or other dose. An excerpt weighted towards active compounds, which were near 2.9% of everything screened.

SMILES	HePTP inh	ERa coact pot	ERa coact inh	Candida biofilm	ERb SRC1 inh	Smad3 inh
Cc1nc2sccn2c1-c1nc(-c2cc3ccccc3o2)cs1	-	-	61	-	-	-
CC1=NN(c2ccc(S(N)(=O)=O)cc2)C(=O)/C1=C\c1ccc2c(c1)OCO2	63	.	.	.	.	.
COc1ccc(N2CCN(c3nc4c(c(=O)n(C)c(=O)n4C)n3Cc3ccccc3)CC2)cc1	-	-	-	-	-	-
Cc1cc2nc(C)n(CCCNC(=O)Nc3cccc4ccccc34)c2cc1C	.	-	51[fluorescence artefact?]	-	-	-
COc1ccc(Nc2ccc([N+](=O)[O-])cc2C(=O)O)cc1	-	.	.	.	.	.
O=C(Nc1ccc(Cl)cc1)OCCOc1ccc(Br)cc1Br	-	.	.	.	.	.
Cc1ccc(NC(=O)c2ccc(OC(=O)CCN3C(=O)c4ccccc4C3=O)cc2)cc1	.	372[fluorescence artefact?]	-	-	-	-
CN(C)c1ccc(/C=c2\sc3nc(-c4ccccc4)nn3c2=O)cc1	-	-	69[fluorescence artefact?]	-	-	-
COc1ccccc1NC(=O)NC(N)=O	-	-	-	-	74	-
COc1ccc(C(=O)c2c(C(F)(F)F)oc3c2C(=O)c2ccccc2C3=O)cc1	.	-	-	-	68	-
Cc1cc(C)n(CC(O)COc2ccccc2)n1 (stereo not drawn)	.	-	53	-	-	-
Cc1ccc([N+](=O)[O-])cc1-c1ccc(/C=C2/C(=O)NC(=O)N(c3ccccc3)C2=O)o1	-	.	.	.	.	.
O=C1NC(=O)N(c2ccc(Cl)cc2)C(=O)/C1=C/c1ccc(I)o1	96	.	.	.	.	.
Cc1nn(-c2ccccc2)c2nc(N)c(C#N)c(-c3ccc(F)cc3)c12	-	215[fluorescence artefact?]	-	-	-	-
Cc1nnc(SCc2nnc(-c3ccccc3Br)o2)n1-c1ccccc1	-	-	-	-	-	-
O=C1NC(=Nc2ccc(O)cc2)S/C1=C\c1ccccc1	-	.	.	.	.	.
CSc1nnc2c3cc(C)ccc3n(Cc3ccccc3)c2n1	-	-	68[fluorescence artefact?]	-	54[fluorescence artefact?]	-
CC1(C)Cc2c(ccc3ccccc23)/C(=C/C(=O)N2CCCCC2)N1	.	-	-	-	-	-
O=C1C(=O)N(c2nc3ccccc3s2)C(c2ccc3c(c2)OCO3)/C1=C(/O)c1ccccc1 (stereo not drawn)	-	.	.	.	.	.
COc1cccc(/C=N/N2C(=O)c3cccc4cccc(c34)C2=O)c1OC	-	.	.	.	.	.
Cc1cc(=O)[nH]c(SCC(=O)Nc2ccccc2Br)n1	-	.	.	.	.	.
COc1ccc(N(CC(=O)NCCc2ccc(OC)c(OC)c2)S(=O)(=O)c2ccccc2)cc1	-	.	.	.	.	.
O=C(Nc1ccc2c(c1)OCO2)c1cc2ncc(Br)cn2n1	-	-	77[fluorescence artefact?]	-	67[fluorescence artefact?]	-
CC(=O)Nc1ccc(-c2nnc(SCC(=O)n3c4c(c5ccccc53)CCCC4)n2C)cc1	-	256	-	-	-	-
O=C(Nc1cccc(-c2nnc(-c3ccccc3)o2)c1)C1CCCCC1	-	208[fluorescence artefact?]	-	-	-	-
SMILES	HePTP inh	ERa coact pot	ERa coact inh	Candida biofilm	ERb SRC1 inh	Smad3 inh
COc1ccc2cc(CN(CCCN3CCOCC3)Cc3nnnn3C3CCCC3)c(=O)[nH]c2c1	-	261[fluorescence artefact?]	-	-	-	-
COC(=O)c1ccccc1NC(=O)c1sc(=S)n(C)c1N	-	-	70[fluorescence artefact?]	-	-	-
O=C(OCC(=O)N1CCN(C(=O)c2ccco2)CC1)c1cc(-c2ccc(Cl)c(Cl)c2Cl)nc2ccccc12	.	-	-	-	-	-
CCOC(=O)c1ccccc1NC(=O)c1ccncc1	-	.	.	.	.	.
Cc1ccc2c(Cl)c(C(=O)Nc3ccc(Br)cc3F)sc2c1	-	.	.	.	.	.
O=C(COC(=O)C1CCCCC1C(=O)N1CCc2ccccc21)NCc1ccco1 (stereo not drawn)	-	-	50[fluorescence artefact?]	-	-	-
Cc1ccc(NC(=O)Cn2cnc3c(=O)n(C)c(=O)n(C)c32)c(C)c1	-	-	-	-	-	-
CCOc1ccc(N2C(=O)/C(=C/c3ccc(I)o3)C(=O)NC2=S)cc1	103	.	.	.	.	.
O=C(c1ccco1)N1CCN(c2c(-c3ccccc3)c3cc(Cl)ccc3[nH]c2=O)CC1	-	223[fluorescence artefact?]	-	-	-	-
O=c1[nH]c(=O)n(-c2cccc3ccccc23)c(O)c1/C=C1\C=Nc2ccccc21	-	.	.	.	.	.
COc1ccc(N(CC(=O)NCc2ccccc2OC)S(=O)(=O)c2ccccc2)c(OC)c1	-	.	.	.	.	.
O=C(NCCCc1ccccc1)c1cccc(F)c1	-	.	.	.	.	.
COc1ccc(C(=O)N/N=C/c2ccncc2)cc1OC	-	.	.	.	.	.
Cc1nn(-c2ccccc2)c2sc(C(=O)c3c(N)n(C)c(=O)n(C)c3=O)cc12	-	550	-	-	-	-
COc1ccc(OC)c(NC(=O)C2C3CCC(C3)C2C(=O)O)c1 (stereo not drawn)	-	.	.	.	.	.
Brc1cc(Br)c2nc(-c3cccs3)ccc2c1	.	241[fluorescence artefact?]	-	-	-	-

Screening data deposited in PubChem BioAssay by several laboratories.
